Laboratory results as given in PubChem BioAssay AID2778 (National Center for Advancing Translational Sciences (NCATS), 2010).
Inconclusive results are not listed. Active and inactive are the calls of the source. Calls come from the whole dose curve; as a rule, active = well fitted inhibition curve with a large enough effect; inconclusive = small, poorly fitted or top-dose-only effect, or effect the other way; inactive = flat fitted curve, though single readings scatter.

molecular target: Menin (Homo sapiens) (UniProt O00255); experiment: Confirmation of Inhibitors Targeting the Menin-MLL Interaction in MLL Related Leukemias: Confirmation in an HTRF (commercial TR-FRET) Assay using His-tagged menin and biotin-labeled MLL peptide; conditions: His-menin / biotin-MLL peptide binding; series mostly up to 126 µM
Procedure, shortened: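 Compounds were incubated 1 hr at ambient with a preformed His6-menin (200 nM)/biotinylated MLL-w.t. peptide (80 nM) complex in Tris pH 7.5 buffer; anti-His Eu-cryptate (3.5 nM) and SA-XL665 (10 nM) added, TR-FRET read after 1h.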

Chain of Menin (Homo sapiens) (O00255 whole entry, looked up): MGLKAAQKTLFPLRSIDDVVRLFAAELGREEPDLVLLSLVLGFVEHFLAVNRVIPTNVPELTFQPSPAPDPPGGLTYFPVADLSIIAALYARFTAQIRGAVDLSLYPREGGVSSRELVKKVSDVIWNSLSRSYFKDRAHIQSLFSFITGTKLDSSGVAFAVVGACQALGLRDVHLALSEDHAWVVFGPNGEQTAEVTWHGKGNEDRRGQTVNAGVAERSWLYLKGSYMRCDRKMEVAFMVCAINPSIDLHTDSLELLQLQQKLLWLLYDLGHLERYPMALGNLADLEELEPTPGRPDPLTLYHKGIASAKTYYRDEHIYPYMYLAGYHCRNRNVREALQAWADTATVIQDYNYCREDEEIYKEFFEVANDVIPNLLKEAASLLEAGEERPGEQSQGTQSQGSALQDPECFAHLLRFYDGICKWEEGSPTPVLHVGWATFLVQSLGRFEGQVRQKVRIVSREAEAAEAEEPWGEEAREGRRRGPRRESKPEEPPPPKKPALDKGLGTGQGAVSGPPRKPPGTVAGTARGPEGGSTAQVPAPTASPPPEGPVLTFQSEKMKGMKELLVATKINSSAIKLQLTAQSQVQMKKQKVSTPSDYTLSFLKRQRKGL

Potency, inactive:
CCOC(=O)C1CCN(CC(O)COCc2ccccc2)CC1 (centres undefined)
CCOC(=O)N1CCN(Cc2nnc(-c3ccccc3C)o2)CC1
CCOc1ccc(C2Nc3ccc4ccccc4c3-c3c2c(=O)oc2ccccc32)cc1 (centres undefined)
N#CC1=C(N)OC2=C(C(=O)CC(c3ccco3)C2)C1c1ccc(OCc2c(F)cccc2Cl)cc1 (centres undefined)
O=C(NC(=S)Nc1ccccc1)c1cc(-c2ccccc2)nc2ccccc12
CCOc1cc(C(c2c(C)[nH][nH]c2=O)c2c(C)[nH][nH]c2=O)cc(Br)c1OC
CCOC(=O)c1cnc2ccc(OC)cc2c1Nc1ccc(N2CCN(C)CC2)cc1
CCN1C(=O)[C@@H]2C(C(=O)c3cnccn3)=NN[C@@H]2C1=O
O=C1C(Cl)=C(NC(=O)c2ccccc2)C(=O)C(Cl)=C1NC(=O)c1ccccc1
COc1ccc(-c2csc(NC(=O)c3cc(-c4cccs4)nc4ccccc34)n2)c(OC)c1
Cc1ccc(NS(=O)(=O)c2csc(C(N)=O)c2)cc1C
COc1ccc2[nH]c(=O)c(CN(Cc3cccs3)C(=S)Nc3cccc(C)c3)cc2c1
COc1ccc(N(CC(=O)NC2CC3CCC2C3)S(=O)(=O)c2ccc(C)cc2)cc1OC (centres undefined)
COc1ccc(NC(=O)NC2(C(=O)N3CCOCC3)CCCCC2)cc1
CN1CCN(CC(=O)Nc2ccc(S(=O)(=O)N(C)C)cc2)CC1
CCOC(=O)N1CCN(CC(=O)N2c3ccccc3Sc3ccccc32)CC1
Cn1ncc2c(N3CCCCC3)nc(NCCCO)nc21
Cc1c(CCOC(=O)CC23CC4CC(CC(C)(C4)C2)C3)sc[n+]1Cc1ccc([N+](=O)[O-])cc1
O=C(c1cc(F)c(F)cc1Cl)N1CCN(c2ncccn2)CC1
OC(c1ccccn1)(c1ccccn1)c1ccccn1
COC(=O)Cc1c(C)nc2nc(-c3ccc(OC)cc3)[nH]n2c1=O
CC(=O)O[C@H]1CSC[C@H]1NC(=O)c1ccccc1
COc1cc(NC(=O)c2cccnc2)c(OC)cc1NC(=O)c1ccc(Br)cc1
COc1cccc(NC(=O)N2CCCc3ccccc32)c1
CCCCCC1CCC(C(=O)NCCN2CCOCC2)CC1 (centres undefined)
CC(C)Cc1cc(C(=O)NCCCN2CCOCC2)no1
CN[C@H]1[C@H](O)[C@@H](O[C@@H]2[C@H](O)[C@@H](O[C@H]3OC(CN)=CC[C@H]3N)[C@@H](N)C[C@H]2N)OC[C@@]1(C)O
COc1ccc(-c2cc(-c3ccc(C)cc3)n[nH]2)c(O)c1
CN(C)CCCNCC(=O)c1c(-c2ccccc2)n(C)c2ccccc12
CN1CCS/C1=C/C=C1/SC(=S)N(Cc2ccccc2)C1=O
CN(C)c1ccc(N=Nc2ccc(C(=O)O)cc2)cc1
O=C(CCn1nc(-c2ccccc2)ccc1=O)N1CCN(c2ccccn2)CC1
CC(=O)c1c(O)cc(O)cc1CC(=O)O
Oc1ccc2ccccc2c1N=Nc1nccs1
